# Source: PubChem BioAssay AID1345085 (National Center for Advancing Translational Sciences (NCATS), 2018)
# Results filed as inconclusive are left out. A call without a number means that no potency is given here. The source made the active and inactive calls. Calls follow the shape of the dose curve; as a rule, active = well fitted cell-killing curve with a large enough effect; inconclusive = small, poorly fitted or top-dose-only effect, or effect the other way; inactive = no such curve, though single readings can be large or run the other way.
# Tested on: SW626
# Experiment: Confirmatory qHTS for gynecologic anti-cancer compounds from libraries of approved drugs and bioactive compounds; also: nearly all actives have a fitted effect of over 55% in size
# Details: gynecologic cancer cell panel viability, ATPlite luminescence, 48 h; series mostly up to 57.6 µM
# Procedure, shortened: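 ATP-based luminescent viability (ATPlite) after 48 h drug treatment at 37 °C, 5% CO2, across 57.5 uM–0.977 nM in 1:3 steps. Cells seeded at 1,000 per well 16 h beforehand; IC50 values computed, HEK 293T as selectivity control.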
# Potency is read from the fitted curve at half-maximal effect.
row,SMILES,Potency
1,NC(=O)c1ccc2nc(-c3ccc(Oc4ccc(Cl)cc4)cc3)[nH]c2c1,inactive
2,CC(C)C[C@H](NC(=O)[C@@H](NC(=O)c1cccc(-c2ccccc2)n1)[C@@H](C)O)B(O)O,0.0385 µM (active)
3,CN(C)CC/C=C1\c2ccccc2COc2ccccc21,inactive
4,COc1ccc2c(c1OC)C(=O)O[C@@H]2[C@H]1c2c(cc3c(c2OC)OCO3)CCN1C,inactive
5,Cc1cc(C2CCCCC2)n(O)c(=O)c1,8.86 µM (active)
6,Cc1[nH]c2ccccc2c1CCNCc1ccc(/C=C/C(=O)NO)cc1,0.0968 µM (active)
7,CN1CCN(c2ccc(OC(F)(F)F)c(Nc3ncc4c(n3)-c3c(c(C(N)=O)nn3CCO)CC4)c2)CC1,inactive
8,CN(NC(=O)CC(=O)NN(C)C(=S)c1ccccc1)C(=S)c1ccccc1,0.0968 µM (active)
9,O=C(O)C1(Cc2cccc(Nc3nccs3)n2)CCC(Oc2cccc(Cl)c2F)CC1 (stereo unspecified),inactive
10,Fc1cc(-c2cccc3ncc(-c4cnn(C5CCNCC5)c4)nc23)cc(F)c1CN1CCOCC1,27.3 µM (active)
11,Cc1cc(Nc2cc(N3CCN(C)CC3)nc(/C=C/c3ccccc3)n2)n[nH]1,21.7 µM (active)
12,CCOc1ccc(Nc2nc(-c3c(C)nc4ccccn34)cs2)cc1,inactive
13,O=c1[nH]c(=O)n([C@H]2C[C@H](O)[C@@H](CO)O2)cc1F,inactive
14,Cn1c(=O)c(F)c(Nc2ccc(I)cc2F)c2c(=O)n(CC(O)CO)cnc21 (stereo unspecified),0.0544 µM (active)
15,Nc1nc(Cl)nc2c1ncn2C1OC(CO)C(O)C1F (stereo unspecified),inactive
16,COc1cc(C(=O)N2CCC(N3CCN(C)CC3)CC2)ccc1Nc1ncc2c(n1)N(C)c1ccccc1C(=O)N2C,7.69 µM (active)
